Hit rate of the full screen: of about 38,000 compounds, about 1,200 (3.2%) showed an effect of 50% or more. The median lay at about -58%. The sample as a whole holds a higher share of strong results than the screen did.
Tested on: Plasmodium falciparum
Experiment: Calibr Malaria Delayed Death Assay SOP
Format: functional, organism-based
Design: scale not given: in the data most compounds retested in dose-response had high values
Details: concentration 4.99e-06 (unit not given; other assays of the set use mol/L)

| SMILES | Percent Effect [%] |
| --- | --- |
| Cc1cc(CN2CCC(C3CCN(CCc4ccccc4)CC3)C2)[nH]n1 (centres undefined) | 93.56 |
| CN(Cc1cccnc1)[C@@H]1CN(Cc2nccn2C)[C@@H]2CCCO[C@H]12.O=C(O)C(F)(F)F.O=C(O)C(F)(F)F.O=C(O)C(F)(F)F.O=C(O)C(F)(F)F | -14.02 |
| NC(=O)N1CCC2(CCN(Cc3ccccn3)C2=O)C1.O=C(O)C(F)(F)F (centres undefined) | -110.7 |
| COc1cc2nc(NCc3scnc3C)nc(N)c2cc1OC | 89.32 |
| CCCS(=O)(=O)N1CCOC2(CCCN(Cc3ccccn3)C2)C1.O=C(O)C(F)(F)F (centres undefined) | -25.77 |
| N#Cc1ccc(N2CCC3(CCC(=O)N3Cc3ccncc3)CC2)nc1.O=C(O)C(F)(F)F.O=C(O)C(F)(F)F | -114.1 |
| COc1cccc(CNC2CCCOc3cc(C)ccc32)n1 (centres undefined) | 67.49 |
| COc1cccc(CCC(=O)N2CCCCC2Cn2cccn2)c1 (centres undefined) | -142.5 |
| CC(NCCc1nccn1Cc1ccccc1)c1ccsc1 (centres undefined) | 82.98 |
| CC(C)n1ccnc1C1CCN(C(=O)c2cc[nH]n2)CC1 | -87.6 |
| COc1ccccc1C1CC(=O)Nc2c1c(=O)[nH]n2C(C)C (centres undefined) | -127.8 |
| Cc1cccc(CN2C[C@@H]3CCCO[C@@H]3[C@H](NS(C)(=O)=O)C2)n1 | -67.26 |
| Cc1ccccc1C(=O)N1CCO[C@H]2[C@H](OCCN(C)C)CC[C@@H]21.O=C(O)C(F)(F)F | -35.41 |
| CN(Cc1cccnc1)C1CC2(CCN(C(=O)c3ccnnc3)CC2)C1 | -29.79 |
| Cc1ccc2c(c1)C(N(C)C)CC21CCN(CCO)CC1.O=C(O)C(F)(F)F.O=C(O)C(F)(F)F (centres undefined) | 74.01 |
| CC(C)CN(C(=O)Nc1cccnc1)C1CC1 | -3.552 |
| O=C(NCC(O)CO)Nc1cc(Br)ccc1F (centres undefined) | -140 |
| O=C(c1ccc2c(c1)COC2)N1CCCN(Cc2cscn2)CC1 | -90.53 |
| CC(C)c1ncc(C(=O)N2CCOCC2CC(=O)c2ccco2)s1 (centres undefined) | -45.87 |
| COc1ccc(C2CCCCCN2Cc2cn(C)nc2C)cc1 (centres undefined) | -0.1987 |
| CC(C)(C)n1cc(C2=CCN(CCNC(=O)c3ccccc3)CC2)cn1 | 15.76 |
| CCCn1c(N2CCCC(C)C2)nc2c(C)nn(C)c2c1=O (centres undefined) | -32.41 |
| CN1CCN(c2ccccc2NC(=O)NCCc2ccc(O)cc2)CC1 | -22.54 |
| O=C(c1cccnc1)N1CCC2(CC1)CN(c1ccccn1)CCO2 | -57.82 |
| CC(=O)Nc1ccc2nc(-c3nccn3C[C@@H]3CCCO3)ccc2c1 | -89.17 |

| SMILES | Percent Effect [%] |
| --- | --- |
| COc1ncccc1CNC1CCc2c(ccc(=O)n2CC2CC2)C1.O=C(O)C(F)(F)F.O=C(O)C(F)(F)F (centres undefined) | -69.76 |
| O=C(CCN1CCCCCC1c1ccco1)N1CCOCC1 (centres undefined) | -45.72 |
| COCC(c1ccccn1)N(C)C(=O)c1cc(-c2ccccc2O)n[nH]1 (centres undefined) | -47.61 |
| COc1cc(C#N)ccc1OC12CCCN(CC1)C2 (centres undefined) | -68.61 |
| Cc1nc(C2CCCN2CCCn2c(=O)oc3ccccc32)no1 (centres undefined) | -48.08 |
| Cc1ncnc2c1CCN(CC(=O)N(C)C)CC2.O=C(O)C(F)(F)F | -30.27 |
| Fc1cccc(N2CCCC3(CN(Cc4ccccn4)CCO3)C2)c1.O=C(O)C(F)(F)F.O=C(O)C(F)(F)F.O=C(O)C(F)(F)F (centres undefined) | -90.59 |
| COc1cc(N2CC[C@@H]3O[C@@H](C(=O)NCCN(C)C)C[C@@H]32)ncn1 | -52.73 |
| Cn1ccnc1CN1CCC(c2ccnc(-c3cccc(O)c3)c2)C1 (centres undefined) | 27.57 |
| O=C1CC(c2ccc3c(c2)OCO3)c2cnn(C3CCCC3)c2N1 (centres undefined) | -69.51 |
| Fc1cccc(Cl)c1CNCCCOc1ccccn1 | 9.624 |
| Cc1nn(Cc2ccc(C(=O)NCCCN3CCCC3=O)o2)c(C)c1Br | -82.86 |
| CCOc1ccc(OCC)c(NCc2cc(C)on2)c1 | -105.8 |
| CC(C)(C)OC(=O)N1CCCc2ccc(NCc3ncc[nH]3)cc21 | 26.46 |
| Cc1ccccc1CCC1CCCN(Cc2nnc(-c3ccco3)o2)C1 (centres undefined) | -11.7 |
| CCn1ncnc1C(C)Nc1cc(C)c2ccc(SC)cc2n1 (centres undefined) | -98.68 |
| CCC1(CC)CC(=O)N(CC(O)c2cc(F)ccc2F)C1=O (centres undefined) | -120 |
| c1ccc(Cc2noc(CN3CCCC(Cn4cncn4)C3)n2)cc1 (centres undefined) | -77.91 |
| CC(=O)c1ccc(-c2cc(C(F)(F)F)cc(N(C)C)n2)cc1 | -183.7 |
| COc1cccc([C@H]2CN(C(C)=O)[C@@H]3CCN(Cc4ccsc4)C[C@H]23)c1.Cl | 72.65 |
| CN(Cc1ccco1)[C@@H]1CN(Cc2ccoc2)C[C@@H]2CCCO[C@@H]21 | 59.2 |
| O=c1[nH]c(NC2CCCC2)nc2nccc(-c3ccsc3)c12 | 67.56 |
| CNCC[C@H]1CC(C)(C)Oc2ccc(OC)cc21 | 72.51 |
| CCn1cc(CNC2CCN(c3c(F)cccc3F)C2)cn1 (centres undefined) | -15.51 |
| COc1cc(CNCC(O)c2ccccc2)cc2c1OCO2.Cl (centres undefined) | 59.91 |

| SMILES | Percent Effect [%] |
| --- | --- |
| Cc1cc(C(=O)N(CCN(C)C)Cc2ccc(Cl)cc2)no1 | 51.61 |
| Cc1ccc(C2(CN(C)Cc3sccc3C)CCNCC2)nc1 | 76.73 |
| c1ccc(OCCNC2CCN(c3ncccn3)CC2)cc1 | -18.18 |
| COCCN(c1cc(C)nc2nc(C(F)(F)F)nn12)C1CCCC1 | -69.88 |
| CCN(C(C)=O)c1nc(CN2CCCCC2Cn2cncn2)cs1 (centres undefined) | 7.085 |
| CCOc1cccc(CNc2ccccc2OC)c1O | -50.26 |
| COc1ccc(C(C)CCNC2CCN(c3ccccn3)CC2)cc1 (centres undefined) | 67.25 |
| Cc1cc(CNC(=O)NCc2ccccc2N2CCOCC2)no1 | -32.16 |
| COc1cc(OC)cc(-c2noc(C(N)CCSC)n2)c1 (centres undefined) | -32.31 |
| c1ccc(Cn2cccn2)c(CN2CCCCC2CCn2ccnc2)c1 (centres undefined) | 62.85 |
| CC(=O)Nc1ccc(-n2ccc3nc(N4CCCC4)ncc3c2=O)cc1 | -5.195 |
| CNC(=O)[C@@]12CCC3(CCN(S(=O)(=O)C4CC4)CC3)[C@@H]1CN(C(C)=O)C2 | -121.6 |
| COc1ccc(C(C(=O)O)N(C)CCN2CCOCC2)c(C)c1 (centres undefined) | -92.34 |
| COC(=O)N1CCCN(Cn2nc(C)c(Br)c2C)CC1 | -78.94 |
| CN1CCC(C2CCN(Cc3cccc(-n4cccn4)c3)CC2)C1 (centres undefined) | 85 |
| CC(=O)N(C)CC(=O)NCC1(c2c(F)cccc2F)CCCC1 | -102.3 |
| CC(Cc1ccccc1F)C(=O)Nc1cccc(OCC(N)=O)c1 (centres undefined) | -53.66 |
| Cc1nn2c(-c3cnn(C)c3)nnc2s1 | -96.58 |
| CCn1cc(C(=O)NCc2cccnc2N(C)Cc2ccccc2)cn1 | -74.6 |
| Cc1ccc(C)c(-n2ncc(C(=O)NCC3COC(C)(C)O3)c2N)c1 (centres undefined) | -97.45 |
| CCn1ccnc1CNCc1ccc(C)cc1OC(C)(C)C | 21.04 |
| COc1coc(C(=O)Nc2nc(-c3ccncc3)cs2)cc1=O | -115.6 |
| CCc1cccc(N2CCC(NC(=O)c3ccco3)CC2)c1 | 59.23 |
| O=C(CCc1ccco1)NS(=O)(=O)N1CCOc2ccccc21 | -129.3 |
| Cc1ccc(CN2CC[C@@]3(O)CCN(S(=O)(=O)N(C)C)C[C@H]3C2)cc1C | 52.24 |

| SMILES | Percent Effect [%] |
| --- | --- |
| N#Cc1cccc(OCCN2CCCC2C(=O)N2CCSCC2)c1 (centres undefined) | 50.57 |
| CN1CCC(CCNC(=O)N2CCN(Cc3ccon3)CC2)CC1 | -51.38 |
| CCCc1cnc(C)nc1N1CCC(Cc2ccc(CO)cc2)C1 (centres undefined) | -3.438 |
| O=C1CNc2ncnc(Nc3cnn(Cc4cccc(F)c4)c3)c2N1 | -137.4 |
| Clc1ccc(C2(NCc3noc(C4CC4)n3)CCC2)cc1 | 11.94 |
| O=C(CCc1cccnc1)N1CCC2(CCN(CC3CCCC3)C2)C1.O=C(O)C(F)(F)F.O=C(O)C(F)(F)F (centres undefined) | 15.87 |
| Cc1ncsc1CN1C[C@@H]2CCCO[C@@H]2[C@H](Nc2ccccn2)C1.O=C(O)C(F)(F)F.O=C(O)C(F)(F)F | -27.39 |
| COc1cc(NC(=O)c2cc(Cl)ccc2F)c(C(=O)N(C)C)cc1OC | -86.88 |
| CCOc1ccc(Br)cc1S(=O)(=O)N(CC)Cc1ccc(N(C)C)cc1 | -41.17 |
| COc1ccc(-c2cc(N)ccn2)c(OC)c1OC | -13 |
| c1ccc2c(c1)CCN(c1nc(-c3ccncc3)nc3c1CCNC3)C2 | 59.82 |
| O=C(COCC(=O)N(c1ccccc1)c1ccccc1)N1CCCCC1 | -158.5 |
| N#Cc1cc(Br)ccc1NC1CCN(CC(N)=O)CC1 | 19.71 |
| NCCn1cc(C(=O)N2CCCCCC2c2cccc(F)c2)nn1 (centres undefined) | -109.1 |
| Cc1nn(C)c(C)c1-c1ccnc(N(C)Cc2noc(C(C)C)n2)n1 | -30.97 |
| CN1CCN(C2COC3(CCN(Cc4ccsc4)CC3)C2)CC1.O=C(O)C(F)(F)F.O=C(O)C(F)(F)F (centres undefined) | -16.23 |
| Cc1cc(Cl)cc(C)c1CNC1CCN(CC(=O)N(C)C)CC1 | 52.71 |
| COCCN(C)C[C@@H]1CN(C(=O)c2cccc(Cl)c2)C[C@@H]1CO | -171.8 |
| COc1ccccc1C(=O)Nc1c(F)c(C(=O)NCCC(C)C)nn1C | -92.84 |
| CC(c1cccnc1)N1CCN(CCO)CC1 (centres undefined) | -98.51 |
| CC(C)C1Nc2ccccc2C(=O)N1CC(=O)Nc1nc2c(s1)CCC2 (centres undefined) | 15.72 |
| Cn1cc(CN2CCCC(CCc3ccc(F)cc3F)C2)cn1 (centres undefined) | 88.72 |
| CC(C)n1c2ccccc2c2c1cc(C(=O)NC1CC1)n2C(=O)N(C)C | -14.52 |
| O=C1CC2(CCN(Cc3ccoc3)CC2)CN1Cc1cc(F)cc(F)c1 | 54.75 |

Source: ChEMBL document CHEMBL3988442, “University of Dundee, Small-Polar-MMV Screening Library” (2021)
